Experiment [1] can be described thus: qHTS Assay for Lipid Storage Modulators (AID 1519; calls by dose curve). As to conditions: Drosophila S3 cells, BODIPY lipid droplet/cell ratio, laser cytometry, cells loaded with oleic acid. The gist of the method: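 Cells seeded at 5,000 per well were treated with compounds over a concentration series and loaded with oleic acid (400 uM, as added). Lipid droplet fluorescence (488 nm excitation, 500-530 nm channel) was read by laser-scanning cytometry and normalized to 20 uM Triacsin C.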
A general note: qHTS replaces the single test concentration by a dilution series.

Experiment [2] addresses Ubiquitin carboxyl-terminal hydrolase 1 (Homo sapiens) (UniProt O94782). Briefly: Inhibitors of USP1/UAF1: Pilot qHTS (AID 504865).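 Note: rhodamine fluorescence freed from ubiquitin-rhodamine substrate followed over time; top concentration of the series differs between compounds; % is set by controls: 0 for no effect and ±100 for the full control effect; nearly all actives have a fitted effect of over 35% in size.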 As to conditions: purified USP1/UAF1, Ub-rhodamine cleavage fluorescence; series mostly up to 114 µM. Put shortly:
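In 50mM HEPES pH 7.8 containing 0.5mM EDTA, 1mM TCEP, 0.1 mg/ml BSA and 0.01% Tween-20, 1nM USP1/UAF1 is exposed to compound for 15 min, then Ub-Rho (150nM final) is added and fluorescence is read over time.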

Experiment [3] concerns the target DNA dC->dU-editing enzyme APOBEC-3G (Homo sapiens) (UniProt Q9HC16). Briefly: qHTS for inhibitors of Vif-A3G interactions: Validation (AID 588379). Note: 0% is about no effect. The following applies: Vif-A3G protein interaction assay; series mostly up to 46.1 µM. Put shortly: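 Yellow fluorescence (Ex 488, Em 500-530) of Vif-coexpressing HeLa A3G-eYFP cells, scanned by Acumen cytometer, reports blocked A3G degradation. Cells plated at 700/well overnight at 37 deg C before compound addition, then a further overnight compound incubation at 37 deg C.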

Experiment [4] in a line: Cell Viability - LYMP1-002 - Assay at 24 hr (AID 993). Note: % is set by controls: 0 for no effect and ±100 for the full control effect. The following applies: LYMP1-002 lymphoblastoid cells viability; series mostly up to 92.2 µM. The gist of the method: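 Viability was judged from intracellular ATP using a luciferase read-out, following a 24-hour compound incubation at 37 C of lymphoblastoid cells seeded at 2500 per well. Concentration-response data were fitted to the Hill equation for AC50.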

The nature of experiment [5]: qHTS Assay for Identification of Small Molecule Inducers of Hypoxia Response (AID 2120; active = well fitted curve in the direction sought with a large enough effect in the signal ratio, with a control signal flat, not every such curve was filed as active; the % refers to the signal ratio; note: 0% is about no effect). The following applies: hypoxia response reporter cells, beta-lactamase ratio readout; series mostly up to 104 µM. Put shortly:
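HRE-bla ME-180, 2500 cells/well, 0.5% dialyzed FBS medium; cpd titration, 17 h 37 degrees C; CCF4 2.5 h RT; Ex 405, Em 460/530 ratio -> %Activity, AC50.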

Experiment [6] has as its target Estrogen receptor (Homo sapiens) (UniProt P03372). Kind of experiment: qHTS assay for small molecule antagonists of estrogen receptor alpha signaling (AID 588513; active = well fitted curve in the direction sought with a large enough effect in the signal ratio, with a control signal flat, not every such curve was filed as active; the % refers to the signal ratio; note: % is set by controls: 0 for no effect and ±100 for the full control effect). The following applies: ER-alpha-UAS-bla HEK293, beta-lactamase ratio, antagonist mode; series mostly up to 76.9 µM. Put shortly:
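Fluorescence from CCF4 substrate after 2 h at room temperature gave reporter activity; cells had been exposed to compound and 0.5nM 17-beta-estradiol for 18 h at 37 C. Hill-equation fitting yielded IC50 and maximal response.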

Experiment [7] addresses Glucocorticoid receptor (Homo sapiens) (UniProt P04150). Kind of experiment: qHTS assay for small molecule agonists of glucocorticoid receptor signaling (AID 588532; active = well fitted curve in the direction sought with a large enough effect in the signal ratio, with a control signal flat; the % refers to the signal ratio;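 note: 100% = dexamethasone at 0.1 µM and 0% = DMSO only wells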). As to conditions: HeLa MMTV-bla, beta-lactamase ratio, agonist, 18 h; stronger effect = higher value; percent of dexamethasone control, DMSO zero. The gist of the method:
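Titration series, up to 92 uM, applied to GRE-bla HeLa cells for 18 h at 37 C. Detection by CCF4 FRET substrate after 2 h at RT.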

The target is the same in experiment [8]. Kind of experiment: qHTS assay for small molecule antagonists of glucocorticoid receptor signaling (AID 588533; active = well fitted inhibition curve with a large enough effect in the signal ratio, with a control signal flat, not every such curve was filed as active; the % refers to the signal ratio;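 note: cells stimulated with 2 nM dexamethasone as agonist; % is set by controls: 0 for no effect and ±100 for the full control effect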). As to conditions: HeLa MMTV-bla, GRE beta-lactamase ratio, antagonist mode, 18 h; series mostly up to 76.8 µM. Put shortly:
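Antagonist-mode qHTS: compound titrations added to GRE-bla HeLa cells, then dexamethasone 2 nM final; 18 h, 37 C. CCF4 FRET fluorescence normalized to dexamethasone and DMSO; IC50 from Hill fit.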

Experiment [9] can be described thus: qHTS assay for small molecule antagonists of peroxisome proliferator-activated receptor delta signaling (AID 588535; active = well fitted inhibition curve with a large enough effect in the signal ratio, with a control signal flat, not every such curve was filed as active; the % refers to the signal ratio;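 for max response: cells co-treated with a PPAR-delta agonist as stimulator during compound exposure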). As to conditions: HEK293T PPARd-UAS-bla, beta-lactamase FRET ratio, 18 h; 460 nm channel. The gist of the method: (§1)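 Compounds tested in titration on PPAR-delta-UAS-bla HEK293T cells grown in charcoal/dextran-stripped serum (2%); beta-lactamase activity read via CCF4 emission at 460 and 530 nm.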

Experiment [10] deals with Peroxisome proliferator-activated receptor delta (Homo sapiens) (UniProt Q03181). Described as above. The following applies: HEK293T PPARd-UAS-bla, beta-lactamase FRET ratio, 18 h; series mostly up to 76.7 µM. The gist of the method:
as §1

Experiment [11] has as its target Peroxisome proliferator-activated receptor gamma (Homo sapiens) (UniProt P37231). Briefly: qHTS assay for small molecule agonists of peroxisome proliferator-activated receptor gamma signaling (AID 588536; active = well fitted curve in the direction sought with a large enough effect in the signal ratio, with a control signal flat, not every such curve was filed as active; the % refers to the signal ratio;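 note: 0% = DMSO basal wells and 100% = rosiglitazone at 2 µM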). As to conditions: HEK293 PPARg-UAS-bla, beta-lactamase ratio, 16 h, percent of rosiglitazone response, DMSO as zero; series mostly up to 76.7 µM. Put shortly:
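Cells were plated and held 6–6.5 h at 37 C, then compounds were added as a titration series. After a further 16 h, CCF4 dye was loaded for 2 h at room temperature and emission at 460/530 nm recorded.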

Experiment [12] concerns the target Vitamin D3 receptor (Homo sapiens) (UniProt P11473). Briefly: qHTS assay for small molecule antagonists of vitamin D receptor signaling (AID 588541; calls by dose curve;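 note: receptor activated by calcitriol during compound treatment; % is set by controls: 0 for no effect and ±100 for the full control effect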). As to conditions: HEK293T VDR-UAS-bla, beta-lactamase ratio, antagonist mode; series mostly up to 76.7 µM. The gist of the method:
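VDR-UAS-bla HEK293T cells (2000/well, 2% charcoal-stripped FBS) were treated with titrated compounds plus 1-alpha,25-dihydroxyvitamin D3 (50 nM or 3 nM final) for 16 h at 37 C. CCF4 beta-lactamase fluorescence was read; Hill fits gave IC50.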

The target is the same in experiment [13]. Kind of experiment: qHTS assay for small molecule agonists of vitamin D receptor signaling (AID 588543; calls by dose curve;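 note: 0% = DMSO basal and 100% = reference agonist control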). The following applies: HEK293T VDR-UAS-bla, beta-lactamase ratio, 16 h; series mostly up to 76.8 µM. The gist of the method: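 Reporter cells (HEK293T, VDR-UAS-bla) were seeded in medium with 2% charcoal-stripped serum and incubated 5 h, then compounds in concentration series were added for 16 h at 37 °C. Stimulation was scaled between DMSO basal and 50 nM 1α,25-dihydroxyvitamin D3.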

A short description of experiment [14]: qHTS assay for small molecule agonists of retinoid X receptor alpha signaling (AID 588544). The following applies: HEK293T RXRa-UAS-bla, beta-lactamase reporter, 18 h; 530 nm emission.
The target in experiment [15] is ATP-dependent 6-phosphofructokinase (Trypanosoma brucei brucei) (UniProt O15648). Briefly: qHTS Assay to Find Inhibitors of T. brucei phosphofructokinase: hit validation (AID 492961). The following applies: T. brucei PFK, ADP-Glo luminescence; series mostly up to 51.4 µM. Put shortly:
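Percent activity derived from corrected luminescence, normalized between 0x and 1x enzyme controls, then fitted to concentration-response curves. Conditions: 1.25 nM PFK, 0.1 mM ATP, 0.5 mM F6P, 45 min RT.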

The target of experiment [16] is alpha-glucosidase (Oryza sativa, rice) (UniProt Q653V4). Briefly: Counterscreen for Glucocerebrosidase Inhibitors: qHTS Assay for Rice alpha-Glucosidase at pH 5.0 (AID 997).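 Note: 0% = full activity with enzyme and -100% = basal without enzyme.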 As to conditions: rice alpha-glucosidase enzyme activity; series mostly up to 76.9 µM. The gist of the method: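 Endpoint fluorogenic assay at pH 5.0: compounds (0.7 nM to 77 uM) titrated against 4 nM rice enzyme and 400 uM 4-MU-alpha-glucoside for 20 min at room temperature; NaOH/glycine stop, read ex 365/em 440 nm, Hill-fitted AC50.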
In general terms: Counterscreens check selectivity or assay interference.

Experiment [17] deals with Estrogen receptor (Homo sapiens) (UniProt P03372). Briefly: qHTS assay for small molecule agonists of estrogen receptor alpha signaling (AID 588514; calls by dose curve;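 note: 0% = vehicle only and 100% = reference agonist; nearly all actives have a fitted effect of over 70% in size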). As to conditions: ER-alpha-UAS-bla HEK293, beta-lactamase ratio, 18 h, percent of full estradiol response, vehicle zero; series mostly up to 76.8 µM. The gist of the method:
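Fluorescence from CCF4 cleavage reports ER-alpha-driven beta-lactamase expression in HEK 293 cells treated 18 hrs at 37 C. Data normalized to 17-beta-estradiol (20 nM) and DMSO, fitted to Hill equation.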

For experiment [18], the target named is Androgen receptor (Homo sapiens) (UniProt P10275). Briefly: qHTS assay for small molecule agonists of androgen receptor signaling (AID 588515; active = well fitted curve in the direction sought with a large enough effect in the signal ratio, with a control signal flat; the % refers to the signal ratio; note: % is set by controls: 0 for no effect and ±100 for the full control effect). The following applies: AR-UAS-bla HEK293, beta-lactamase ratio, agonist 16 h; stronger effect = higher value. Put shortly:
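Stimulation of an AR-responsive β-lactamase reporter in GripTite HEK293 cells was measured after 16 h compound exposure at 37 °C, via CCF4 fluorescence after 2 h RT. EC50 from Hill fits, normalized to R1881 at 30 nM.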

For experiment [19] the target is unchanged. Kind of experiment: qHTS assay for small molecule antagonists of androgen receptor signaling (AID 588516; active = well fitted curve in the direction sought with a large enough effect in the signal ratio, with a control signal flat, not every such curve was filed as active; the % refers to the signal ratio; note: potency is the fitted concentration of half-maximal effect). As to conditions: AR-UAS-bla HEK293, beta-lactamase ratio, antagonist mode, 16 h; series mostly up to 76.8 µM. Put shortly: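 Cells were plated and incubated 5 h, compounds added in titration, then R1881 (10 nM final) as agonist. After 16 h at 37 C, CCF4 substrate was loaded for 2 h at room temperature and fluorescence measured.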

The nature of experiment [20]: Cell Viability - LYMP1-002 - Assay at 40 hr (AID 994).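 Note: 0% = DMSO only and full inhibition = 92 µM tetraoctylammonium bromide; nearly all actives have a fitted effect of over 60% in size.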 As to conditions: LYMP1-002 lymphoblastoid cell viability; series mostly up to 92.2 µM. Put shortly:
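Concentration-dependent ATP loss after 40 hr treatment at 37 C defined toxicity; AC50 values were obtained by fitting the standard Hill equation.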

Where [21] appears, read: measured here: cell count channel max response.
The mark [22] stands for this setting: measured here: lipid channel max response.

Structures are written as SMILES. Inconclusive results are not listed. The source made the active and inactive calls. Unless noted, calls come from the whole dose curve; as a rule, active = well fitted curve in the direction sought with a large enough effect; inconclusive = small, poorly fitted or top-dose-only effect, or another doubt; inactive = no such curve, though single readings can be large; an effect the other way counts as inactive or inconclusive.

Glucocorticoid receptor (Homo sapiens), sequence (P04150 whole entry, looked up): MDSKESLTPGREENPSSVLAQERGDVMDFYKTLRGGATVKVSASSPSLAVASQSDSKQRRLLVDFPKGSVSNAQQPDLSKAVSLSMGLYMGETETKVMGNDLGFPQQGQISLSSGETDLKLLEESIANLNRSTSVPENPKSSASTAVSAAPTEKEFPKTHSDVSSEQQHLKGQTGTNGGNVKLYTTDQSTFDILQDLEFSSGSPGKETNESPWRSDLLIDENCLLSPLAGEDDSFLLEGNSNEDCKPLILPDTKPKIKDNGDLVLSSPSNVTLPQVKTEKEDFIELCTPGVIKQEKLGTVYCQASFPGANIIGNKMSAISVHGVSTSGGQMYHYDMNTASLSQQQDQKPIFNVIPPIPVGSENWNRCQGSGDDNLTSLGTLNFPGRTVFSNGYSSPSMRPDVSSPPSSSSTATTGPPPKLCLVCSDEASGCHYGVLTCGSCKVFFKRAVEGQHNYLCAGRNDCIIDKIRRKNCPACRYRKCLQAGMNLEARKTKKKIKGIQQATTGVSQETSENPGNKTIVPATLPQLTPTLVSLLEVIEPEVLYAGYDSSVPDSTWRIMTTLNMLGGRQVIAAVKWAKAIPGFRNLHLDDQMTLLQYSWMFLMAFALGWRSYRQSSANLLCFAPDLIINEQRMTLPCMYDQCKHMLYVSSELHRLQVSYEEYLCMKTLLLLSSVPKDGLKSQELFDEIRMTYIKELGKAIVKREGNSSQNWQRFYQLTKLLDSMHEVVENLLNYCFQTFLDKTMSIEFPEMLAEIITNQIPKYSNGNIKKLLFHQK
Ubiquitin carboxyl-terminal hydrolase 1 (Homo sapiens), sequence (O94782 whole entry, looked up): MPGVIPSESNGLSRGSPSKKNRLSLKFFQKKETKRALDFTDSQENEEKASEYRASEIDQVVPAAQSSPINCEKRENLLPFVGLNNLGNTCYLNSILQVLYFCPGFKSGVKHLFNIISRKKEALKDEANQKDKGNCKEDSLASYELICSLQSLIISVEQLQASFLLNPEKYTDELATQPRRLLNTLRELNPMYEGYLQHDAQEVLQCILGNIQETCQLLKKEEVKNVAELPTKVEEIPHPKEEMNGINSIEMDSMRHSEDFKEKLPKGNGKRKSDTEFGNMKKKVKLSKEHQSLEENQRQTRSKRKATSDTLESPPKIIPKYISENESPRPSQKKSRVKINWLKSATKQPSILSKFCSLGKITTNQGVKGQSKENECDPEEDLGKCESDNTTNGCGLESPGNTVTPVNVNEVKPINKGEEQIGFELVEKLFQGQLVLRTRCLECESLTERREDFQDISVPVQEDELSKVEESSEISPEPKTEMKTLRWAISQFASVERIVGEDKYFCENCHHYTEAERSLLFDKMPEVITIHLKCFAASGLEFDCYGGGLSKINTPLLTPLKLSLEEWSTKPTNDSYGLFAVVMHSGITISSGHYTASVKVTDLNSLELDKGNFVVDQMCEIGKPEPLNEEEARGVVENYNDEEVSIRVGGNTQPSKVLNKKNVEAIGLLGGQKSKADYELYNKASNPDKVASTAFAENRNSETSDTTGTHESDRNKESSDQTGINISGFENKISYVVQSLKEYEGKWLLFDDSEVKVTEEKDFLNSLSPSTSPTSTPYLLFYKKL
Androgen receptor (Homo sapiens), sequence (P10275 whole entry, looked up): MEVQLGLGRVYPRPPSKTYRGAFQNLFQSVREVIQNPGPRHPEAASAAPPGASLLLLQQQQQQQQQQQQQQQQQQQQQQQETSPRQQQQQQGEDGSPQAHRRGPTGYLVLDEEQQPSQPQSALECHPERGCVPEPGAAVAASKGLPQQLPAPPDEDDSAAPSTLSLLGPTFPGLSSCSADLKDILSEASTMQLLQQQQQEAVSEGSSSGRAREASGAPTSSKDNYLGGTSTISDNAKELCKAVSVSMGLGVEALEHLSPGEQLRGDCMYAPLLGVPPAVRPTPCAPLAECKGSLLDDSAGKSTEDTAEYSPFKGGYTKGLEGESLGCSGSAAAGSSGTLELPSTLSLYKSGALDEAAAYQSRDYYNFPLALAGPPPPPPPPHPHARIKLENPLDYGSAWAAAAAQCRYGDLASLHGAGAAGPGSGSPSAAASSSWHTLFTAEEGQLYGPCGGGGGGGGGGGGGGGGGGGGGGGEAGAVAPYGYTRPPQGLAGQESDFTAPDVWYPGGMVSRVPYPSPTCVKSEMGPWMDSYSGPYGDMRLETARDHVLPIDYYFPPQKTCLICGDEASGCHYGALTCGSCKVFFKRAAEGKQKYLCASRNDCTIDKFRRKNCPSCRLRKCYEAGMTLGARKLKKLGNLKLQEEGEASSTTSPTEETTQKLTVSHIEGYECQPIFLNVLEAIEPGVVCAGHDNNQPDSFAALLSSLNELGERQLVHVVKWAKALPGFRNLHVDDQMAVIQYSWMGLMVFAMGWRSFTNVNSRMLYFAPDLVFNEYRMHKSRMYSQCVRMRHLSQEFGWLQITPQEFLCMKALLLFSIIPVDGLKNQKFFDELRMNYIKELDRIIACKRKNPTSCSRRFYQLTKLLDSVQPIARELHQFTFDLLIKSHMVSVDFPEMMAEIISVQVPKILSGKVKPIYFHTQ
DNA dC->dU-editing enzyme APOBEC-3G (Homo sapiens), sequence (Q9HC16 whole entry, looked up): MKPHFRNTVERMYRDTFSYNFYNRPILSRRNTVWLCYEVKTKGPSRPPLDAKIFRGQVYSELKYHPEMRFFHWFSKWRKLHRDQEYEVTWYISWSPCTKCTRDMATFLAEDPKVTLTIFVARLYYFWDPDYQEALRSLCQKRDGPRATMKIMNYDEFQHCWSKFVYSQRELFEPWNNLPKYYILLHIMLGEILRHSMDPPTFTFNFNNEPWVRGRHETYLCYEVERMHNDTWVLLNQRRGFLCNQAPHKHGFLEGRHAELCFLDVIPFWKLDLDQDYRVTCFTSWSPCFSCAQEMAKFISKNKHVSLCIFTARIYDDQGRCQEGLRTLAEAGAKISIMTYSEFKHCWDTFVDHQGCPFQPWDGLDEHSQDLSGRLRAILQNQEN
Estrogen receptor (Homo sapiens), sequence (P03372 whole entry, looked up): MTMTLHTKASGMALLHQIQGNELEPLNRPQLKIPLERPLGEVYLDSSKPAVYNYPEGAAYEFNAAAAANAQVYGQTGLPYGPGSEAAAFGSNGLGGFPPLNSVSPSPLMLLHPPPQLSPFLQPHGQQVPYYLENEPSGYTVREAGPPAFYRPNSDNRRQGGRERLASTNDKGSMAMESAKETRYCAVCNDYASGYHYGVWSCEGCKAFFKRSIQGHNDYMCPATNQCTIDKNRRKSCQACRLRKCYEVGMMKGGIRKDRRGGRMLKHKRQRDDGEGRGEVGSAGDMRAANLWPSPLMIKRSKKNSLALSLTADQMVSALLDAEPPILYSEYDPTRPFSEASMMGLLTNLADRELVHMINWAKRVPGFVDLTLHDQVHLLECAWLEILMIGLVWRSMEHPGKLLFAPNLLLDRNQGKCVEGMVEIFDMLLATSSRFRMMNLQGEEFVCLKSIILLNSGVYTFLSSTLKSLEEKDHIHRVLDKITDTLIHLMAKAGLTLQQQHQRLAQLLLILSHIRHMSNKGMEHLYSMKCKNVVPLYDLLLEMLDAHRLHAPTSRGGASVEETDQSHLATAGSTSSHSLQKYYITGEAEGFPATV
Vitamin D3 receptor (Homo sapiens), sequence (P11473 whole entry, looked up): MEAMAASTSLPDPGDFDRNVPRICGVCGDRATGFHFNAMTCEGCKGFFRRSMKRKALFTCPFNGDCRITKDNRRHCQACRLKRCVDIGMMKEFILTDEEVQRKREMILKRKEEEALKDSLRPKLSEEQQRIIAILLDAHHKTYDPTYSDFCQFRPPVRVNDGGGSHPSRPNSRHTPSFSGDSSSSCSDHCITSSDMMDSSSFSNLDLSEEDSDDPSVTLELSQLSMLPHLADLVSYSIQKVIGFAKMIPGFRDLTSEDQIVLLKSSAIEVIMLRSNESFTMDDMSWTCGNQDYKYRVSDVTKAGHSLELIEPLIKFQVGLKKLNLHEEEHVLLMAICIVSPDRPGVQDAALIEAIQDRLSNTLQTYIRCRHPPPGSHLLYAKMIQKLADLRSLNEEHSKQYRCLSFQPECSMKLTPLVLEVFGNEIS
Peroxisome proliferator-activated receptor gamma (Homo sapiens), sequence (P37231 whole entry, looked up): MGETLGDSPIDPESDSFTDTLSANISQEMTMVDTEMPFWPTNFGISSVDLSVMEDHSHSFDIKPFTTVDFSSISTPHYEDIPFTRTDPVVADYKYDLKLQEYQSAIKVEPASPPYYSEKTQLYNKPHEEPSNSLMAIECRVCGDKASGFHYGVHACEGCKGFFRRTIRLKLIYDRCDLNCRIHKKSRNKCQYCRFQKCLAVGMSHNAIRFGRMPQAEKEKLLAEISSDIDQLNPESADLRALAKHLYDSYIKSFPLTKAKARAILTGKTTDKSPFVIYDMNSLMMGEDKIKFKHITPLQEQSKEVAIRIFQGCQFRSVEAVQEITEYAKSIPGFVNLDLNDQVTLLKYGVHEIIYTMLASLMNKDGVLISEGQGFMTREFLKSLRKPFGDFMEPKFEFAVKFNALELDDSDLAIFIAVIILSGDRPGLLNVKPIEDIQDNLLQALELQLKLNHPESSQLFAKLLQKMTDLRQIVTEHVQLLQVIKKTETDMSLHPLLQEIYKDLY
Peroxisome proliferator-activated receptor delta (Homo sapiens), sequence (Q03181 whole entry, looked up): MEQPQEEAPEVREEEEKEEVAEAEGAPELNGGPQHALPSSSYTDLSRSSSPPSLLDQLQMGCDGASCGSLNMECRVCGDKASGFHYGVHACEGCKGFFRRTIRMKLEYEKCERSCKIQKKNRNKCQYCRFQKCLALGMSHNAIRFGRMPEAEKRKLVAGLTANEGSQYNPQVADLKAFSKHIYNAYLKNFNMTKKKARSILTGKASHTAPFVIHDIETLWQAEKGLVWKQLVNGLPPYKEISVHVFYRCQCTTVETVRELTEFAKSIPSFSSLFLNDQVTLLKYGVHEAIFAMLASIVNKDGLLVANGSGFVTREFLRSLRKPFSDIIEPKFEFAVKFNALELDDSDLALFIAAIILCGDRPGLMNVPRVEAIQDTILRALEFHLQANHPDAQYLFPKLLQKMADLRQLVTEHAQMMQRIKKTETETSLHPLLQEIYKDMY

As to `COc1ccc2c(OC)c3ccoc3nc2c1OC`, the activity change, negative = inhibition in [1] (at 25.7 µM (top of the series)) is -9.25% (inactive). Besides, the values for the max response in [1] (setting [21]) and in [1] (setting [22]) were 0.385% and -6.85%, respectively. Besides, the outcome in [2] and in experiment [3] was inactive.

Take `Nc1nc2c(ncn2[C@@H]2O[C@H](CO)[C@@H](O)[C@H]2O)c(=O)[nH]1`: the activity change, negative = inhibition in experiment [1] (at 57.5 µM (top of the series)) was -2.55% (inactive). Further, the max response in experiment [1] (setting [21]) was -11.6%; in [1] (setting [22]), -14.4%. Also, the result in [2] and in experiment [3] was inactive.

`Nc1ccccc1N`: the outcome in [4], in experiment [5], in [6], in [8], in [10] and in experiment [11] was inactive. Further, the result in [12] and in [13] was inactive. Further, the activation in [7] is 10.6% (inactive). Besides, the values for the max response in experiment [9] and in experiment [14] were -23.4% and 12.1%, respectively.

Regarding `CC[C@]1(O)CC2CN(CCc3c([nH]c4ccccc34)[C@@](C(=O)OC)(c3cc4c(cc3OC)N(C)[C@H]3[C@@](O)(C(=O)OC)[C@H](OC(C)=O)[C@]5(CC)C=CCN6CC[C@]43[C@@H]65)C2)C1` (stereo not given in full), in experiment [15], the call was inactive.

For the compound `CC(=O)O[C@H]1C(=O)[C@@]2(C)[C@H]([C@H](OC(=O)c3ccccc3)[C@]3(O)C[C@H](OC(=O)[C@H](O)[C@@H](NC(=O)c4ccccc4)c4ccccc4)C(C)=C1C3(C)C)[C@]1(OC(C)=O)CO[C@@H]1C[C@@H]2O`, the compound was classed as inactive in experiment [16], in experiment [15], in experiment [2], in experiment [3], in experiment [17] and in experiment [13]. The activation in experiment [18] is -6.87% (inactive). Also, the Potency in [19] is 50.1 nM (active). The max response in experiment [14] is -13.7%.

On to `CC(=O)c1cc2c(cc1O)OC(C)(C)C=C2`, for which the activity change, negative = inhibition in experiment [1] (at 57.5 µM (top of the series)) is 18.6% (inactive). Besides, the max response in experiment [1] (setting [21]) was -14.4%; in experiment [1] (setting [22]) it was 0.328%. The result in [2] was inactive.

As to `CC(=O)O[C@@H]1CC(C)=C2[C@H]1[C@H](C)CC[C@H]2/C=C(\C)C(=O)O`, the result in [4], in [20], in [5], in [6], in experiment [17] and in experiment [8] was inactive. In addition, the result in experiment [11], in experiment [12] and in [13] was inactive. The activation in experiment [18] is -3.27% (inactive); in experiment [7] it was 9.44% (inactive). Further, the max response in [14] was found to be 12.6%.

With `CC(C)C(N)C(=O)OCCOCn1cnc2c(=O)[nH]c(N)nc21` (stereo not given), the activity change, negative = inhibition in experiment [1] (at 57.5 µM (top of the series)) was 7.31% (inactive). For the same compound, the max response in [1] (setting [21]) is 9.47%; in experiment [1] (setting [22]) it was 21.7%. Also, the compound was classed as inactive in experiment [2].

As for `Cc1ccc(N)cc1O`, the outcome in experiment [4], in experiment [20], in experiment [5], in experiment [17], in experiment [8] and in experiment [10] was inactive. Besides, the result in experiment [11], in [12] and in experiment [13] was inactive. Also, the Potency result in experiment [19] was “inactive”. The activation in experiment [7] is 0.383% (inactive). In addition, the max response is -0.329% in [9] and 6.75% in [14].

As to `COc1ccc(C[C@H](N)C(=O)N[C@@H]2[C@H](O)[C@H](n3cnc4c(N(C)C)ncnc43)O[C@@H]2CO)cc1`, the compound was classed as inactive in experiment [2].
